# Measured values: PubChem BioAssay (Tox21)
# Inconclusive results are not listed. Entries that show only a call come without a potency. Active and inactive are the calls of the source. Calls follow the shape of the dose curve; as a rule, active = well fitted activation curve with a large enough effect in the signal ratio in the repeat runs (not every such curve was filed as active); inconclusive = weak or mixed curves, or effect the other way; inactive = flat fitted curve, though single readings scatter; the % refers to the signal ratio.
# Assay: qHTS assay to identify small molecule agonists of the endoplasmic reticulum stress response signaling pathway (AID 1159516)
# Conditions: ESRE-bla HeLa, ER stress beta-lactamase reporter, 5 h; series mostly up to 61 µM
# From the text: National Center for Advancing Translational Sciences [NCATS]
# NIH Chemical Genomics Center [NCGC]
# U.S. Environmental Protection Agency [EPA]
# National Institutes of Environmental Health Sciences [NIEHS]
# National Toxicology Program [NTP]
# U.S. Food and Drug Administration [FDA]
# Endoplasmic Reticulum (ER) plays an important role in cellular signaling, protein folding/maturation, stress response, lipid biosynthesis, calcium storage and release etc. Under stress conditions, proteins in ER misfold or unfold, and leading to the expression of ER stress responsive genes. ER stress has been associated with a variety of pathophysiological conditions such as cancer, inflammation, neurodegenerative diseases, diabetes, ischemic heart disease etc. To identify the compounds that induce ER stress response, an ER stress reporter cell line, CellSensor ESRE-bla HeLa (Life Technologies, Carlsbad, CA) containing a beta-lactamase reporter gene under control of the Endoplasmic reticulum Stress Response Element (ESRE) was used to screen Tox21 10K compound library.
# Tox21 Assay Protocol Summary:
# ESRE-bla HeLa cells were dispensed at 1,500 cells/6 uL of assay medium per well into black wall/clear-bottom 1536-well plates using a Multidrop Combi (ThermoFisher Scientific, Waltham, MA) dispenser. After the assay plates were incubated at 37 C and 5% CO2 for an overnight, 23 nL of compounds dissolved in DMSO, positive controls or DMSO only was transferred to the assay plate by a Pintool station (Kalypsys, San Diego, CA). The assay plates were incubated at 37 C and 5% CO2 for 5 hr. One uL of LiveBLAzer B/G FRET substrate (Life Technologies) was added using a Flying Reagent Dispenser (Aurora Discovery, San Diego, CA) and the plates were incubated at room temperature for 2 hr. Fluorescence intensity (405 nm excitation, 460 nm and 530 nm emissions) was measured using an Envision plate reader (PerkinElmer, Shelton, CT).
row,Compound,Potency
1,NC1CCCCC1N (stereo not given),inactive
2,O=Cc1ccc(CO)o1,inactive
3,O=C(NCC1CCCCN1)c1cc(OCC(F)(F)F)ccc1OCC(F)(F)F (stereo not given),inactive
4,C=CC(=O)NCOCCCC,inactive
5,CN1Cc2c(N)cccc2C(c2ccccc2)C1 (stereo not given),inactive
6,OB(O)O,inactive
7,O=c1n(CCCN2CCN(c3cccc(Cl)c3)CC2)nc2ccccn12,inactive
8,CC(CN1c2ccccc2Sc2ccccc21)N(C)C (stereo not given),inactive
9,Cc1ccccc1C=O,inactive
10,OCC(O)CS (stereo not given),inactive
11,CC(C=O)Cc1ccc(C(C)(C)C)cc1 (stereo not given),inactive
12,CCc1cccc(CC)c1N,inactive
13,CC(C)=CCC/C(C)=C/C=O,inactive
14,OCCOCCOCCOCCOCCO,inactive
15,CC(COCC(C)OC(=O)c1ccccc1)OC(=O)c1ccccc1 (stereo not given),inactive
16,Clc1cccc(Cl)c1NC1=NCCN1,inactive
17,OCc1ccc(Cl)cc1Cl,inactive
18,C=CC(C)(C)C,inactive
19,CCN(CC)CCNC(=O)c1ccc(N)cc1,inactive
20,CCOC(=O)c1ccc(O)cc1,inactive

row,Compound,Potency
1,O=c1c(O)c(-c2ccc(O)c(O)c2)oc2cc(O)cc(O)c12,inactive
2,CCCCCCCC(=O)O,inactive
3,OC[C@H]1O[C@@H](Oc2ccc(O)cc2)[C@H](O)[C@@H](O)[C@@H]1O,inactive
4,COc1ccc(N)c(OC)c1,inactive
5,Nc1cccc(N)n1,inactive
6,OCC(CO)(CO)CO,inactive
7,CCCOC(=O)NCCCN(C)C,inactive
8,Cc1ccc(C)c(S(=O)(=O)O)c1,inactive
9,C=C1C[C@]23C[C@@]1(O)CC[C@H]2[C@@]12C=C[C@H](O)[C@@](C)(C(=O)O1)[C@H]2[C@@H]3C(=O)O,inactive
10,NC(N)=S,inactive
11,CC(=O)CC(=O)N(C)C,inactive
12,CCOC(=O)CC(=O)OCC,inactive
13,N[C@@H](Cc1cc(I)c(Oc2ccc(O)c(I)c2)c(I)c1)C(=O)O,inactive
14,C=C(C)CC(C)(C)C,inactive
15,Cc1ncc(CO)c(CO)c1O,inactive
16,Cc1cc(CC(=O)O)n(C)c1C(=O)c1ccc(Cl)cc1,inactive
17,Cc1ccc(C(C)C)cc1,inactive
18,Cc1cccc(C)c1[N+](=O)[O-],inactive
19,COc1ccc([C@@H]2CC(=O)c3c(O)cc(O[C@@H]4O[C@H](CO[C@@H]5O[C@@H](C)[C@H](O)[C@@H](O)[C@H]5O)[C@@H](O)[C@H](O)[C@H]4O)cc3O2)cc1OC,inactive
20,CCCCC(=O)O,inactive
